Results published in PubChem BioAssay AID463173 (ICCB-Longwood Screening Facility, Harvard Medical School, 2010).
Among all 52,000 compounds or so, about 4,300 (8.3%) were called active. Rule as the data show it: active = survival mostly below about 52% (no sharp cut-off); inactive = mostly above about 56%. The full list was thinned out, with actives kept by preference.

Tested on: DeltatarO mutant
Assay: S. aureus survival, RN4220 and DeltatarO strains – OD600, teichoic acid synthesis inhibitors, primary screen (AID 463173)
Conditions: S. aureus RN4220 wild type/DeltatarO growth, OD600, 18 h, stronger effect = lower value, screened at 18.75 µg/mL (by protocol)

| SMILES | survival |
| --- | --- |
| Cc1nc2nc(NCc3cccc(Br)c3)[nH]n2c(=O)c1Cc1ccccc1 | 54% (inactive) |
| Cc1ccc(OCC(O)Cn2c(=N)n(CCN3CCCCC3)c3ccccc32)cc1 (stereo unspecified) | 36% (active) |
| COc1ccc(CNC(=O)CCn2nc(C)c3c(C)n(-c4ccccc4)nc3c2=O)cc1OC | 0% (active) |
| Fc1ccccc1Nc1ncnc2c1nc1n2CCCCC1 | 68% (inactive) |
| O=C(Nc1cccc(Cl)c1Cl)c1cc2nc(-c3ccc(Cl)cc3)cc(C(F)(F)F)n2n1 | 93% (inactive) |
| Cc1ccc(NC(=O)CCCn2c(=O)c3cccn3c3ccccc32)c(C)c1 | 49% (inactive) |
| Cc1ccc(C2=NC(c3ccccc3)=Nc3ccc(Cl)cc3N2)cc1 | 89% (inactive) |
| Cc1cc(C)c(Cn2c3ccccc3c3cnn(CC(=O)N4CCCCCC4)c(=O)c32)c(C)c1 | 9% (active) |
| O=C(NC1CC(=O)N(c2ccc(F)cc2)C1)C(c1ccccc1)c1ccccc1 (stereo unspecified) | 124% (inactive) |
| Cc1ccc(Cn2c(=O)n(Cc3ccccc3)c(=O)c3oc4ccccc4c32)cc1 | 69% (inactive) |
| CC(SC(=S)N1CCCCCC1)C(=O)O (stereo unspecified) | 90% (inactive) |
| O=C(NCCCN1CCCCC1)c1[nH]c2ccccc2c1Sc1ccc(Cl)cc1 | 7% (active) |
| COc1ccc(Cl)cc1-n1nnc(-c2nsc(NC(=O)c3ccccc3Cl)n2)c1C | 23% (active) |
| Cc1ccc(N2CC(NC(=O)Cc3cccs3)CC2=O)cc1 (stereo unspecified) | 8% (active) |
| CCOC(=O)c1c(C)oc2ccc(N(C(=O)c3ccncc3)S(=O)(=O)c3ccc(F)cc3C)cc12 | 79% (inactive) |
| CCc1[nH]nc2c1C1(C(=O)N(CC)c3ccccc31)C(C#N)=C(N)O2 (stereo unspecified) | 78% (inactive) |
| Cc1cc2n(n1)C(c1ccccc1)Nc1ccccc1-2 (stereo unspecified) | 93% (inactive) |
| CC(C)NC(=O)CCSc1nc(-c2ccc3c(c2)OCO3)cc(C(F)(F)F)n1 | 57% (inactive) |
| COC(=O)c1ccc(Nc2cc(=O)[nH]c(=O)[nH]2)cc1 | 79% (inactive) |
| Cc1ccccc1NC(=O)c1c(NC(=O)c2ccncc2)sc2c1CCC(C(C)(C)C)C2 (stereo unspecified) | 110% (inactive) |
| CCCCNC(=O)Cn1cnc2sc(C)c(S(=O)(=O)N3CCN(c4ccccc4OC)CC3)c2c1=O | 86% (inactive) |
| COc1ccc(-c2nc3n(n2)C(c2cccc(C)c2)C(C(N)=O)=C(C)N3)cc1OC (stereo unspecified) | 93% (inactive) |
| O=C(CSc1nc(=O)n(CCN2CCOCC2)c2c1CCC2)Nc1ccc(F)cc1F | 124% (inactive) |

| SMILES | survival |
| --- | --- |
| O=C(O)CSc1nc2c(c(C(F)(F)F)n1)CCc1ccccc1-2 | 96% (inactive) |
| COc1ccccc1CNc1ccc(-c2nc(-c3ccccc3C)no2)cc1[N+](=O)[O-] | 91% (inactive) |
| CC(C)(C)c1ccc(C(=O)NCC(c2cccs2)S(=O)(=O)c2ccc(F)cc2)cc1 (stereo unspecified) | 90% (inactive) |
| COc1cccc(CNC(=O)C(=O)NCC(c2ccco2)S(=O)(=O)c2cccs2)c1 (stereo unspecified) | 94% (inactive) |
| Cc1ccc(NC(=O)C(=O)NCC2(c3ccccc3)CCCC2)cc1Cl | 97% (inactive) |
| CCCOc1ccc(CNC(=O)Cn2c(=O)oc3ccccc32)cc1 | 80% (inactive) |
| CCOc1ccc(C2C(=O)N(C3CCCCCC3)CC(=O)N2Cc2ccc(F)cc2)cc1OC (stereo unspecified) | 117% (inactive) |
| COc1ccc(OC)c(NC(=O)CN2CCCN(Cc3ccccc3Cl)S2(=O)=O)c1 | 128% (inactive) |
| Cc1nn(-c2ccccc2)c2sc(C(=O)N3CCOCC3)cc12 | 89% (inactive) |
| O=C(c1cc2ccccc2oc1=O)N1CCN(c2ccc(Cl)cc2)CC1 | 66% (inactive) |
| Cc1cccc(NC(=O)Cn2c(=O)n(CCc3ccccc3)c(=O)c3sc4ccccc4c32)c1 | 105% (inactive) |
| CN(Cc1ccccc1)C(=O)c1cc(-c2cccc(Cl)c2)on1 | -15% (active) |
| COc1c(C)cc(Br)cc1C(=O)Nc1ccc(-c2nc3ncccc3o2)cc1 | 50% (inactive) |
| COc1ccc(-c2c(C)nn3c(-c4ccccc4)cc(C)nc23)cc1OC | 38% (active) |
| Cc1cc(N2CCN(c3cccc(C)c3C)CC2)n2nc(C)c(-c3ccc(Cl)cc3)c2n1 | 87% (inactive) |
| Cc1ccc(-n2ncc3c(N(C)Cc4ccccc4)ncnc32)cc1 | 89% (inactive) |
| Cc1ccc(S(=O)(=O)c2nc(-c3ccc(F)cc3)oc2N2CCN(c3ccccc3)CC2)cc1 | 107% (inactive) |
| COc1ccccc1N1CCN(C(=O)c2ccc3c(c2)N(Cc2cc(C)ccc2C)C(=O)c2ccccc2S3(=O)=O)CC1 | 74% (inactive) |
| CC(=O)c1ccc(NC(=O)CCn2nc(C)c(S(=O)(=O)N3CCC(C)CC3)c2C)cc1 | -5% (active) |
| O=C(Nc1cc(-c2nc3ccccc3s2)ccc1Cl)c1cc2ccccc2o1 | 105% (inactive) |
| CCn1ccc2cc(S(=O)(=O)N3CCCN(C(=O)Nc4cccc(SC)c4)CC3)ccc21 | 47% (active) |
| CS(=O)(=O)c1ccc2nc(NC(=O)c3ccccc3)sc2c1 | 81% (inactive) |
| COc1cccc(NS(=O)(=O)c2ccc3[nH]cc(C(=O)N4CCCCCC4)c(=O)c3c2)c1 | 124% (inactive) |

| SMILES | survival |
| --- | --- |
| COc1ccc(-c2oc3ncn4nc(-c5ccccc5Br)nc4c3c2-c2ccc(OC)cc2)cc1 | 77% (inactive) |
| Cc1ccc(CN2C(=O)SC(Nc3ccc(Cl)cc3)C2=O)cc1 (stereo unspecified) | 30% (active) |
| CCOC(=O)c1nc(Nc2ccc(OC)cc2)c2ccccc2n1 | 153% (inactive) |
| Cc1ccc(Cl)cc1N1CCN(C(=O)c2ccc(CS(=O)(=O)c3ccccc3C)o2)CC1 | 50% (inactive) |
| COc1cccc(CNC(=O)Cn2c(=O)c3cccn3c3ccc(F)cc32)c1OC | 103% (inactive) |
| CCc1ccc(OCCCn2c(-c3ccc(Cl)cc3)nc3ccccc3c2=O)cc1 | 44% (active) |
| Cc1cccc(NC(=O)C(NS(=O)(=O)c2cccc3nsnc23)c2ccccc2)c1C (stereo unspecified) | 95% (inactive) |
| Cc1cccc(C(c2sc3nc(-c4ccco4)nn3c2O)N2CCN(Cc3ccccc3)CC2)c1 (stereo unspecified) | 94% (inactive) |
| COC(=O)c1c(NC(=O)c2ccc(OC)cc2OC)sc2c1CCCCC2 | 47% (inactive) |
| CCc1cccc(NS(=O)(=O)c2ccc3c(c2)n(C)c(=O)c(=O)n3C)c1 | 73% (inactive) |
| CCCOc1cccc(C(=O)Nc2ccc(-c3nc4ccccc4o3)cc2)c1 | 77% (inactive) |
| CCCCOC(=O)c1ccc(NC(=O)c2ccc3c(c2)CCCN3S(C)(=O)=O)cc1 | 96% (inactive) |
| CCS(=O)(=O)N1CC(=O)N(c2ccc(Cl)cc2)C(C)(C(=O)NC2CCCCCC2)C1 (stereo unspecified) | 115% (inactive) |
| COc1ccccc1CNC(=O)c1ccc(-c2nc(CS(=O)(=O)c3ccc(C)cc3)c(C)o2)cc1 | 73% (inactive) |
| CC1C(=O)OC(c2ccccc2)C(C)(C)C1=O (stereo unspecified) | 94% (inactive) |
| O=C(CSc1nc(-c2ccccc2)[nH]c1-c1ccccc1)Nc1ccc2c(c1)OCO2 | 67% (inactive) |
| CCN(CC)CCCNC(=O)c1cnc(SC)nc1-c1ccccc1 | 69% (inactive) |
| COc1ccc(-c2csc3ncnc(Nc4cccc(OC)c4)c23)cc1 | 69% (inactive) |
| CCOC(=O)N1CCN(C(=O)c2ccc3c(c2)N(Cc2cccc(Cl)c2)C(=O)c2ccccc2S3=O)CC1 (stereo unspecified) | 102% (inactive) |
| COc1ccc(OCCCn2c(C3CC(=O)N(c4ccc(F)cc4)C3)nc3ccccc32)cc1 (stereo unspecified) | 66% (inactive) |
| COC(=O)C12CC3CC(CC(C(=O)OC)(C1)C3=O)C2=O | 116% (inactive) |
| COc1ccc(NC(=O)CSc2nnc(-c3cccs3)o2)cc1 | 54% (inactive) |
| Cc1ccc(NC(=O)c2sc3nc4c(cc3c2N)CN(Cc2ccccc2)CC4)cc1 | 110% (inactive) |

| SMILES | survival |
| --- | --- |
| O=C(Nc1cc(-c2nc3cc(Cl)ccc3o2)ccc1Cl)c1cccc2ccccc12 | 44% (active) |
| Cc1ccc(S(=O)(=O)c2nnn3c2nc(N(C)Cc2ccccc2)c2cc(Cl)ccc23)cc1C | 108% (inactive) |
| Cc1ccc(NS(=O)(=O)c2c(C(=O)N3CCC(C)CC3)c(C)n(C)c2C)cc1Cl | 126% (inactive) |
| N#Cc1ccc(CSCC(=O)NN=C2CCCC2)cc1 | 65% (inactive) |
| Cc1ccc(OC(C)C(=O)N2CCN(CCc3ccncc3)CC2)cc1C (stereo unspecified) | 52% (inactive) |
| COc1ccc(NC(=O)CN(C)S(=O)(=O)c2cccc3nsnc23)cc1 | 106% (inactive) |
| Cc1cccc(Cn2cc(S(=O)(=O)c3ccccc3)c(=O)c3cc(F)c(N4CCOCC4)cc32)c1 | 72% (inactive) |
| CCCCN1C(=O)C(O)(CC(=O)c2ccc(C)cc2C)c2cc(Br)ccc21 (stereo unspecified) | 11% (active) |
| CCOc1ccccc1Nc1sc(C(=O)c2ccccc2)c(N)c1C(=O)Nc1ccccc1 | 102% (inactive) |
| FC(F)(F)c1cccc(N2CCN(c3ncnc4c3nc3n4CCCC3)CC2)c1 | 95% (inactive) |
| CC(=O)N1CCCc2cc(S(=O)(=O)NCc3ccccc3Cl)ccc21 | 112% (inactive) |
| CCCCOc1ccc(C(=O)Nc2cccc(-c3nc4ccccc4o3)c2C)cc1 | 76% (inactive) |
| CNC(=O)c1ccc2nc(Cc3ccccc3)oc2c1 | 37% (active) |
| CCN(CC)C(=O)CN1C(=O)COc2ccc(S(=O)(=O)N3CCOCC3)cc21 | 78% (inactive) |
| O=C(Nc1cccc(Cl)c1)c1cc(-c2ccc3c(c2)OCO3)on1 | 77% (inactive) |
| C=CCc1cccc2cc(C(=O)Nc3ccc(F)cc3)c(=O)oc12 | 44% (active) |
| Cc1cc(N2CCCCC2)nc2ccc(NC(=O)c3cccc(Cl)c3)cc12 | 0% (active) |
| COc1ccc(C(=O)NCC(c2ccco2)S(=O)(=O)c2cccs2)cc1 (stereo unspecified) | 100% (inactive) |
| CCOC(=O)Cc1csc(NC(=O)CSc2nc3c(C)c(C)ccc3cc2C#N)n1 | 78% (inactive) |
| COc1ccc(NC(=O)C2=C(C)Nc3ncnn3C2c2cccn2C)cc1 (stereo unspecified) | 89% (inactive) |
| Cc1ccc(N2C(=O)C(CC(=O)Nc3ccccc3)N(CCC3=CCCCC3)C2=O)cc1 (stereo unspecified) | 67% (inactive) |
| O=C(c1ccccc1Cl)N1CCCC(c2nc3c(nnn3Cc3ccc(F)cc3F)c(=O)[nH]2)C1 (stereo unspecified) | 56% (inactive) |
